Compound activity as filed in PubChem BioAssay.
Most compounds without a hit are left out; they make up all but 18% or so of the library.
TDP1 cell noCPT – qHTS for Inhibitors of human tyrosyl-DNA phosphodiesterase 1 (TDP1): qHTS in cells in absence of CPT; Potency, µM (titrated, usually from 46.2 µM), for inactives: top-dose activity change, negative = growth inhibition, actives largely listed as inhibitors; hit rate 15% among 420,000; AID 686978, 2013; DT40 Tdp1-/- hTDP1 cells, no CPT, ATP luminescence, 48 h; also: potency is read from the fitted curve at half-maximal effect; nearly all actives have a fitted effect of over 55% in size
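A cellular qHTS used chicken DT40 cells lacking endogenous Tdp1 but carrying stably transfected human TDP1. Compounds were applied without camptothecin, and cell growth kinetics were judged by ATP-dependent luminescence after ≥48 hr.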
Gal4-VP16 FLuc – counter-screen for ROR gamma inhibitors: Gal4-VP16 reporter; Drosophila S2 Gal4-VP16 UAS-luciferase, luminescence, 20 h; Potency, µM (top dose mostly 53.6 µM), without a hit: top-dose activity, negative = inhibition, actives largely listed as inhibitors; hit rate 3.5% among 310,000;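 also: Gal4-VP16 expression switched on by copper sulfate through the metallothionein promoter; potency is read from the fitted curve at half-maximal effect; nearly all actives have a fitted effect of over 50% in size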
IL-1B inflam inh – inflammasome signaling inhibition, IL-1 beta readout; activity change, % at 57.5 µM; AID 743279; THP-1 LPS/ATP IL-1B secretion, AlphaLISA, 16 h; active compounds read low; hit rate 4.7% among 360,000; in the data active = activity change below about -50%; inconclusive = mostly about -30% to -49%
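Secreted IL-1B measured by AlphaLISA bead assay after 16 h compound exposure of THP-1 cells; compounds (final up to 57.5 uM) added 1 h before LPS (250 ng/mL) and ATP (1.25 mM) stimulation; lower signal means less secretion.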
LDHA block – inhibitors of human lactate dehydrogenase A; activity change, % (values are at about 110 or 230 µM); purified LDHA, NADH/diaphorase-resazurin fluorescence; active compounds read low; hit rate 0.15% among 480,000; P00338; in the data active = activity change below about -30%; inconclusive = mostly about -25% to -30%;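 also: plate controls were DMSO wells for no effect and wells without enzyme for full effect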
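Enzyme activity of human lactate dehydrogenase 5 (2 nM; 0.06 mM NADH, 0.2 mM pyruvate, 5 min, RT) is measured via a resazurin/diaphorase fluorescence readout of residual NADH.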
RORgamma inh – ROR gamma (mouse) transcription inhibition. P51450. Drosophila S2 Gal4-RORgamma UAS-luciferase reporter, 20 h. Potency, µM (series often up to 53.6 µM), inactives show at the highest dose activity change, negative = inhibition, usual class: inhibitors. hit rate 5.4% among 310,000. AID 2551; also: potency is read from the fitted curve at half-maximal effect; nearly all actives have a fitted effect of over 60% in size
Target sequence (P51450 whole entry, looked up, the tested form may be a part): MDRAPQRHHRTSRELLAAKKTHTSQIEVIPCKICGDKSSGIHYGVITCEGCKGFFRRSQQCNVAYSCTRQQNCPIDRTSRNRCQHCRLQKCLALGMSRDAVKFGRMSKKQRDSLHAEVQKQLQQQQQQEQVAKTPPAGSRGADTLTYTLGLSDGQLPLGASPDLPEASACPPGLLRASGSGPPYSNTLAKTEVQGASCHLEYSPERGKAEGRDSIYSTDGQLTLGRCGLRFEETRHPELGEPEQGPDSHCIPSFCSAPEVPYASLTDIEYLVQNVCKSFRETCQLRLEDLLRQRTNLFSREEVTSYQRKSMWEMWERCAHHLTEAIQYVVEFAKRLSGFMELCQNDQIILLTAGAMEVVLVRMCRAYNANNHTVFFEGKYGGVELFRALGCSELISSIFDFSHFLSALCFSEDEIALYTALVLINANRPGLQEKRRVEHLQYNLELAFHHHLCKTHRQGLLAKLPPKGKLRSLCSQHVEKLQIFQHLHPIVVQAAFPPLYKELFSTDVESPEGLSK
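Drosophila Schneider cells stably carrying a metallothionein-driven Gal4 DBD–ROR gamma fusion and a UAS-Photinus luciferase reporter were exposed to compound for 1 hr, then induced with copper sulfate (700 uM final) for 20 hr at ambient temperature before luminescence reading.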
DT40 TDP1 CPT – DT40-hTDP1 cell growth loss with CPT. Potency, µM (highest dose often 46.2 µM), for inactives: at the highest dose activity change, negative = growth inhibition, usual class: inhibitors. chicken DT40 Tdp1-/-;hTDP1 cells + 20 nM CPT, ATP luminescence, 48 h. hit rate 12% among 420,000. AID 686979; also: potency is read from the fitted curve at half-maximal effect; nearly all actives have a fitted effect of over 55% in size
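Chicken DT40 Tdp1-/- cells complemented with human TDP1, 400 cells/well, exposed to compounds plus 20 nM camptothecin for at least 48 h at 37 C; viability read as ATP content by CellTiter-Glo luminescence.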
* marks the source's active call; other numbers are inactive results; u = inconclusive; x = no result given; ! = not active in a repeat. Unless noted, calls follow the shape of the dose curve; as a rule, active = well fitted curve in the direction sought with a large enough effect; inconclusive = small, poorly fitted or top-dose-only effect, or another doubt; inactive = no such curve, though single readings can be large; an effect the other way counts as inactive or inconclusive. Unless noted, % is scaled to controls: 0 for no effect and ±100 for the full control effect.

SMILES	TDP1 cell noCPT	Gal4-VP16 FLuc	IL-1B inflam inh	LDHA block	RORgamma inh	DT40 TDP1 CPT
Cc1cnc(C(=O)N2CCCC(C(=O)c3cccc(OC(C)C)c3)C2)cn1 (stereo unspecified)	-26%	3%	11	-8	u	u
Cc1ccccc1OCc1nnc(SCCN2CCCC2)n1-c1ccccc1	21µM*	u	-7	-3	11µM*	23µM*
CC(Sc1nnc(C2CC2)n1-c1ccccc1)c1nnc(-c2ccc(F)cc2)o1 (stereo unspecified)	x	x	x	-5	x	x
Oc1ccc(-c2ccc(O)cc2)cc1	x	x	x	-1	x	x
CC(C)C[C@H](NC(=O)c1nc[nH]c1C(=O)N[C@@H](CCCCNC(=O)OC(C)(C)C)C(=O)OC(C)(C)C)C(=O)OCc1ccccc1	u	u	-19	3	7.1µM*	u
CC(=O)Oc1ccc2c(-c3ccc(F)cc3)noc2c1	x	x	x	-7	x	x
CCN(C(=O)CSc1nc2n[nH]c(C)c2c(=N)n1-c1cccc(OC)c1)c1cccc(C)c1	u	x	x	-2	x	23µM*
Cc1ccc2c(COC(=O)[C@H](C)NC(=O)c3ccccc3)cc(=O)oc2c1	x	x	x	-2	x	x
Cc1ccccc1NC(=O)CSc1ccc(-c2ccccn2)nn1	u	-9%	-9	1	-26%	u
C=C(C)Cn1c(N(C)C)nc2c1c(=O)[nH]c(=O)n2C	x	x	x	-6	x	x
Cc1ccc(Cn2cc(CN3CC(N4CCN(Cc5ccccc5F)CC4)CS3(=O)=O)nn2)cc1 (stereo unspecified)	16µM*	x	-2	1	x	u
CC(c1ccc(F)cc1)n1c(-c2cnccn2)n[nH]c1=S (stereo unspecified)	x	x	x	-3	x	x
COc1ccc(CNC(=O)Cn2c(=O)oc3cc(S(=O)(=O)N4CCCCCC4)ccc32)cc1	16µM*	x	x	-12	x	13µM*
CCOC(=O)C1CCCN(S(=O)(=O)c2ccc(F)c(C(=O)Nc3ccc(F)c(F)c3)c2)C1 (stereo unspecified)	16µM*	-3%	-66*	-4	9%	23µM*!
O=C(CNc1cc(S(=O)(=O)N2CCOCC2)ccc1NCC1CCCO1)Nc1ccc(C(F)(F)F)cc1 (stereo unspecified)	u	x	-62*	-2	x	u
Cc1oc(-c2ccc(Cl)cc2)nc1CS(=O)CC(=O)NCCCN1CC(C)CC(C)C1 (stereo unspecified)	u	-4%	-70*	-2	2%	u
Cc1c(-c2nsc(NC(=O)c3cccc(Cl)c3)n2)nnn1-c1cc(F)ccc1F	x	x	x	0	x	x
O=C1CC(c2nc(-c3cccs3)no2)CN1c1ccc(F)cc1 (stereo unspecified)	x	x	x	0	x	x
COC(=O)[C@]1(CC(C)C)N[C@H](c2ccc(-c3ccc(OC)cc3)cc2)[C@@H]2C(=O)N(C)C(=O)[C@@H]21	16µM*	x	-1	-1	x	u
Cc1ccc(NC(=O)CNc2cccc(S(=O)(=O)N3CCCC3)c2)cc1F	u	x	-67*	2	x	-20%
CC(C)(CNC(=O)C1CCCC1)c1ccccc1	x	x	x	-3	x	x
COc1ccc(-c2cc(C(=O)NCC3CCCCC3)[nH]n2)c(C)c1	u	x	-9	-12	x	u
Cc1cc(C)n(-c2nc3ccccc3c(=O)n2OCc2ccc(F)cc2)n1	u	u	9	-1	u	u
COc1ccc(CCNC(=O)C(C)n2c(=O)cc(C(F)(F)F)c3c(C)nn(C)c32)cc1OC (stereo unspecified)	u	x	x	6	x	u
O=C(NC1CCCC1)C(c1ccccc1)n1c(CSCCOc2ccccc2)nc2ccccc21 (stereo unspecified)	16µM*	x	24	-5	x	u
